# PubChem BioAssay AID504332 (National Center for Advancing Translational Sciences (NCATS), 2011)
# Hit rate of the full screen: of about 350,000 compounds, about 31,000 (8.9%) were called active. Inconclusive results (about 15%) are left out. Shown is part of a subset that was picked to be rich in actives. Values without a mark were called inactive. Calls come from the whole dose curve; as a rule, active = well fitted inhibition curve with a large enough effect; inconclusive = small, poorly fitted or top-dose-only effect; inactive = no such curve, though single readings can be large or run the other way.
# Target: Histone-lysine N-methyltransferase EHMT2 (Homo sapiens) (UniProt Q96KQ7)
# Experiment: qHTS Assay for Inhibitors of Histone Lysine Methyltransferase G9a; note: nearly all actives have a fitted effect of over 75% in size
# Conditions: G9a H3K9 monomethylation, AlphaScreen, 2 h; series mostly up to 102 µM; activity, negative = inhibition: at the top concentration
# Source text: Methylated lysines, on the N-terminal tails of histone proteins serve as epigenetic markers to recruit factors that can then modify local chromatin structure to lead to functional consequences. G9a and other members of the SUV39 family of the SET domain-containing superfamily of histone lysine methyltransferases (HMT) have been identified to specifically methylate Lys9 of histone H3 (H3K9). G9a catalyzes the mono- and di-methylation of H3K9 in mammalian euchromatic regions, where the resulting H3K9me2 is indicative of transcriptional repression. […] The inhibition of G9a will result in transcriptional activation and work synergistically with DNA methyltransferase and histone deacetylase inhibitors, to kill cancer cells. This qHTS assay for identification of G9a inhibitors is a chemiluminescence based AlphaScreen (PerkinElmer). Methylation of biotinylated-histone peptide is measured through specific antibody-based detection, in conjunction with streptavidin-coated donor and anti-IgG antibody-coated acceptor beads. The method is particularly well suited for detection of inhibitors acting by the desired histone peptide competitive mechanism and is applicable to testing other HMTs. Although AlphaScreen has significant advantages with its utility in a variety of epigenetic target assays, the primary screening data provided in this deposition should be used with caution due to the prevalence of screening artifacts. An AlphaScreen counterscreen is highly recommended to be run against any putative actives to eliminate non specific artifacts. Alternatively, one can use other AlphaScreen assays in PubChem to filter out promiscuous hits. Quinn et al. A chemiluminescence-based method for identification of histone lysine methyltransferase inhibitors. Mol Biosyst 6(5): 782-8. 2010. PMID: 20567762 [2] Baell,Holloway. New substructure filters for removal of pan assay interference compounds (PAINS) from screening libraries and for their exclusion in bioassays. J Med Chem. 53(7):2719-40. 2010. PMID: 20131845 NIH Molecular Libraries Probe Production Network [MLPCN] NIH Chemical Genomics Center [NCGC] Structural Genomics Consortium (SGC) NIH Grant: 5U54 MH084681-02
# To each well of a 1,536w plate, 2ul of HMT enzyme (final 20nM) were added, using a nanoliter dispenser. The G9a- and GLP-inhibitor BIX-01294 (CID: 25150857) are used as an intraplate control, with a 16-point titration in duplicate. A Kalypsys pin-tool transferred 23nl of library compound solution in DMSO to each well. Following a 15 min incubation of enzyme with compounds at room temperature, 1ul mixture of b-H3K9 peptide substrate (final 500nM) and SAM cofactor (final 20uM) were added. Reactions were allowed to proceed at room temperature for 2 hours. Methylated b-H3K9 peptide product was detected with 0.5 ug/mL rabbit polyclonal anti-monomethyl histone H3K9 antibody (Abcam Inc., Cambridge, MA) and 20 ug/mL each streptavidin-coated donor and anti-rabbit IgG acceptor AlphaScreen beads. Antibody and beads were added in a 1ul dispense, for a final volume of 4ul, and plates were incubated, protected from the light, for 10 min at room temperature. Microplates were then read on an EnVision multilabel plate reader using the 1,536 plate HTS AlphaScreen aperture (excitation time 80 ms, measurement time 240 ms).
# % is set by controls: 0 for no effect and ±100 for the full control effect; potency is the fitted concentration of half-maximal effect.
# Sequence of Histone-lysine N-methyltransferase EHMT2 (Homo sapiens) (Q96KQ7 913-1193 limits assumed): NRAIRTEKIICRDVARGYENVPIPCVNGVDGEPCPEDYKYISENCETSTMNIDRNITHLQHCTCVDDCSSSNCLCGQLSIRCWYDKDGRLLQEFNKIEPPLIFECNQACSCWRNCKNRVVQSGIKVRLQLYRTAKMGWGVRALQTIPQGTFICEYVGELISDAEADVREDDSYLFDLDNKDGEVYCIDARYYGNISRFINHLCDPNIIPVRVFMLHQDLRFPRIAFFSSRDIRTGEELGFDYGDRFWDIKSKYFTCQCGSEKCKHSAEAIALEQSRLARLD
SMILES,Potency,"activity, negative = inhibition"
C/C(CCc1c[nH]c2ccccc12)=N\O,–,13.7% [at 12.7 µM]
CN1CCC(N(C)Cc2cccnc2)CC1,3.16 µM (active),–
CCC(C)C(=O)O[C@@H]1C[C@@]2(C)C(c3ccoc3)OC(=O)CC23OC2(C)O[C@@]14[C@@]1(C)C(CC(=O)OC)C5(C)CC1(O)C(O)(C5OC(=O)C1(C)OC1C)C(OC(C)=O)[C@@]34O2 (stereo not given in full),–,-36.9% [at 2.33 µM]
O=C(O)C1C2CCC(O2)C1C(=O)O (stereo not given),–,48.4% [at 12.7 µM]
CCOC(=O)C(O)(c1ccc(N)c(OC)c1)C(F)(F)F (stereo not given),–,-7.69% [at 2.33 µM]
Cc1ccc(N2C(=O)NC(=O)C(CCc3ccncc3)(Cc3cccc(Cl)c3Cl)C2=O)cc1 (stereo not given),–,-9.85% [at 59 µM]
COP(=O)(NS(=O)(=O)c1ccccc1)OC,–,inactive
COc1ccc(CCn2c(O)c(C=NC3CC3)c(=O)[nH]c2=O)cc1OC,–,2.41% [at 59 µM]
O=C1NC(=O)N(c2ccccc2)C(=O)/C1=C/c1ccc([N+](=O)[O-])s1,8.91 µM (active),–
Cc1cccc(OP(=O)(Oc2cccc(C)c2)OC(c2ccccc2)C(F)(F)F)c1 (stereo not given),–,170%
Cc1cccc(-n2c(O)c(/C=N/N3CCOCC3)c(=O)[nH]c2=S)c1,22.4 µM (active),–
CN(C)[C@@H]1C(=O)C(C(N)=O)=C(O)[C@@]2(O)C(=O)C3=C(O)c4c(O)cccc4[C@@](C)(O)C3CC12 (stereo not given in full),22.4 µM (active),–
C[C@H]1CC[C@@]2(NC1)O[C@@H]1C[C@H]3[C@@H]4CC=C5C[C@@H](O)CC[C@]5(C)[C@@H]4CC[C@]3(C)[C@@H]1[C@@H]2C,–,18.8% [at 21.5 µM]
c1ccc2sc(SNC3CCCCC3)nc2c1,1.78 µM (active),–
COc1ccc(C2CC(c3cccs3)=NN2c2nc(C)c(C(C)=O)s2)cc1OC (stereo not given),–,25.5%
O=C(NCC(c1cccnc1)N1CCN(c2ccccc2)CC1)Oc1ccccc1 (stereo not given),–,8.36% [at 59 µM]
Cc1nc2nc(C)c(CCC(=O)N3CCC4(CC3)OCCO4)c(C)n2n1,–,2.74% [at 59 µM]
CC(C)n1c(=O)c(C=Nc2ccc(Br)cc2)c(O)n(Cc2ccco2)c1=O,–,1.83% [at 59 µM]
CCN1C[C@@]2(COC)CC[C@H](OC)[C@]34[C@@H]1[C@]1(OCO[C@@]15C[C@@H](OC)C1C[C@H]3[C@H]5[C@@H]1OC)[C@H](O)[C@@H]24,–,26.9% [at 21.5 µM]
CC(C)C(N)C(=O)OCCOCn1cnc2c(=O)[nH]c(N)nc21 (stereo not given),–,-19.5% [at 2.33 µM]
C[C@@]1([C@@H](NP(=O)(c2ccccc2)c2ccccc2)c2ccccc2)C[C@H]1CCO,–,25.1%
C=CCN1C(=O)C2(C(C(=O)OCC)=C(N)Oc3c2c(=O)oc2ccccc32)c2ccccc21 (stereo not given),–,10.8% [at 59 µM]
O=C(O)c1ccccc1NC(=O)C1C2CCC(O2)C1C(=O)O (stereo not given),–,-2.22% [at 0.501 µM]

SMILES,Potency,"activity, negative = inhibition"
Cn1c(C(=O)N2CCC(C(=O)N3CCC4(CC3)OCCO4)CC2)cc2sccc21,–,-21%
Cc1ccc(-c2cc(C(=O)N3CCC4(CC3)OCCO4)no2)cc1,–,-1.09%
Cn1c(O)c(C=NCCCC(=O)O)c(=O)n(C)c1=O,–,-19.8%
COC(=O)c1ccc2[se]c(CC3CCCCC3)c(I)c2c1,–,-2.16% [at 59 µM]
CCc1ccc(OCC(=O)N2CCN(CC(=O)Nc3ccccc3Cl)CC2)cc1,–,-1.72% [at 2.33 µM]
CSc1nc2ccc(C)cc2c(=O)n1-c1cccnc1,–,9.7%
COc1ccc(CCn2c(O)c(C=NCCCn3ccnc3)c(=O)[nH]c2=O)cc1OC,–,21%
Cc1ccc(C2CN(C)CC2C(=O)c2ccc(F)cc2)cc1 (stereo not given),–,7.75%
COP(=O)(OC)C(NC(=O)c1ccc(C)cc1)C(Cl)(Cl)Cl (stereo not given),–,5.04%
O=c1[nH]c(=O)n(-c2ccccc2)c(O)c1C=NC12CN3CN(CN(C3)C1)C2,–,-22.5%
COC(=O)C1=C(c2ccc(Cl)c(C(F)(F)F)c2)C[C@@H]2CC[C@H]1N2C(=O)NC1CC1,–,7.94% [at 0.501 µM]
CSC1=NP(=S)(SC)N(C)c2nc3n(c21)CCC3 (stereo not given),–,-0.587%
CCN1c2nc3c(C)cccn3c(=O)c2CC2(C(=O)N(C)C(=O)N(C)C2=O)C1C (stereo not given),–,7.48% [at 12.7 µM]
O=c1c2ccccc2nc(/C=C/c2ccc(F)cc2)n1-c1ccccc1O,–,7.81%
O=C1N=c2ccccc2=C/C1=C\c1c(O)[nH]c(=S)[nH]c1=O,25.1 µM (active),–
C=CCN(CC=C)C(=O)Nc1ccc(OCC)cc1,–,17.5%
COc1ccc(CNCCc2ccc3c(c2)OCO3)c(OC)c1OC,8.91 µM (active),–
CN(C)c1nc(N(C)C)nc(N(C#N)CCCl)n1,39.8 µM (active),–
CSc1ccc(C(=O)C2CCCN(Cc3ccn[nH]3)C2)cc1 (stereo not given),–,-40.8%
CCOC(=O)C1(Cc2ccc(Cl)cc2)CCN(C(C)CCn2cccn2)CC1 (stereo not given),–,-32.7%
Cc1cc(=O)oc2c(C)c(OCC(=O)N3CCN(Cc4ccc5c(c4)OCO5)CC3)ccc12,–,12.7%
CC12CN3CC(C)(CN(C1)C3c1cccs1)C2 (stereo not given),–,-3.29%
